Experiment [1] can be described thus: qHTS assay to identify small molecule antagonists of the retinoid acid receptor (RAR) signaling pathway - cell viability counter screen (AID 1159551). Note: nearly all actives have a fitted effect of over 35% in size. Note: potency is the fitted concentration of half-maximal effect. Summed up: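 ATP-based viability, C3RL4 cells, 6 h at 37 C with 1 uM final retinol co-added after compound; luminescence read 30 min post CellTiter-Glo, RT.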
Experiment [2] deals with Luciferin 4-monooxygenase (Photinus pyralis) (UniProt P08659). Nature of the experiment: qHTS assay to identify small molecule inhibitors of firefly luciferase (AID 1224835). Note: nearly all actives have a fitted effect of over 25% in size. Note: potency is the fitted concentration of half-maximal effect. Summed up: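 Inhibition of purified Photinus luciferase is measured by luminescence. Substrate levels (D-luciferin, ATP) sit at their KM values. Each compound is tested in a concentration series.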
Chain of Luciferin 4-monooxygenase (Photinus pyralis) (P08659 whole entry, looked up): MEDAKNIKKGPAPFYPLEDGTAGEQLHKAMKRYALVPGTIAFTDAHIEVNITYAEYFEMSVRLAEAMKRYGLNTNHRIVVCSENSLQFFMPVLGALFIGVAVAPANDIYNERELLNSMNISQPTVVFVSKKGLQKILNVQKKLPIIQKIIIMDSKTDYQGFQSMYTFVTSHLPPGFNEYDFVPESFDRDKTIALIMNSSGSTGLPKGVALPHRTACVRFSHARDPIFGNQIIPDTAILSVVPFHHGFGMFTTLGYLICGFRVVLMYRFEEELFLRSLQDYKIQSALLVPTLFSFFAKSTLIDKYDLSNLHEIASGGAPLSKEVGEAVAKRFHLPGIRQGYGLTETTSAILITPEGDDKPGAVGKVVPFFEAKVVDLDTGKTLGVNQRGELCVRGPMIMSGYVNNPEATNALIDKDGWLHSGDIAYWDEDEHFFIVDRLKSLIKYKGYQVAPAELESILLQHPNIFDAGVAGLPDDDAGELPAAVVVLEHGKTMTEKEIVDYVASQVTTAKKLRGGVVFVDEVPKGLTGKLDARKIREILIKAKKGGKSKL
A general note: In qHTS, concentration-response curves come from the screen itself.

The nature of experiment [3]: qHTS assay to identify small molecule agonists of the constitutive androstane receptor (CAR) signaling pathway - cell viability counter screen (AID 1224836). Note: nearly all actives have a fitted effect of over 45% in size. Note: potency is the fitted concentration of half-maximal effect. Summed up: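 23 h treatment, 37 C, 5% CO2. Cell line: HepG2 stably expressing hCAR with a CYP2B6-2.2kb construct. Co-treatment: PK11195, 0.75 uM final. Read-out: CellTiter-Fluor fluorescence intensity.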
Experiment [4] is described as follows: qHTS assay to identify small molecule antagonists of the constitutive androstane receptor (CAR) signaling pathway - cell viability counter screen (AID 1224837). Note: nearly all actives have a fitted effect of over 45% in size. Note: potency is the fitted concentration of half-maximal effect. Summed up:
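Cells are seeded, rested 4 hr at 37 C/5% CO2, dosed with compound (15-point series) and 50 nM CITCO, incubated a further 23 hr, and then CellTiter-Fluor reagent is added before fluorescence is read. The line is HepG2 with stable hCAR and CYP2B6-2.2kb.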

Experiment [5] can be described thus: qHTS assay to identify small molecule antagonists of the estrogen related receptor signaling pathway with the pleiotropic PPARgamma coactivator (PGC) from Tox21 10K library - cell viability counter screen (AID 1224840; active = well fitted cell-killing curve with a large enough effect in the repeat runs, not every such curve was filed as active; note: nearly all actives have a fitted effect of over 40% in size; note: potency is the fitted concentration of half-maximal effect). Summed up: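 Cell viability is measured by CellTiter-Fluor fluorescence in PGC/ERR cells that receive compounds after a 6-hour attachment period and are then incubated 17.5 hours at 37 C.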

Experiment [6] in a line: qHTS assay to identify small molecule agonists of the estrogen related receptor signaling pathway with the pleiotropic PPARgamma coactivator (PGC) from Tox21 10K library (AID 1224842). Note: nearly all actives have a fitted effect of over 15% in size. Note: potency is the fitted concentration of half-maximal effect. Summed up:
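Luminescence from One-Glo (30 min, room temperature) measured after PGC/ERR cells had 18 h at 37 C with pinned compound (23 nL in DMSO). Cells had been seeded at 2,000 per well and pre-incubated 6 h.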

Experiment [7] deals with Thyrotropin receptor (Homo sapiens) (UniProt P16473). Description: qHTS assay to identify small molecule agonists of the thyroid stimulating hormone receptor (TSHR) signaling pathway (AID 1224843; calls by dose curve; note: nearly all actives have a fitted effect of over 45% in size; note: potency is the fitted concentration of half-maximal effect). Summed up:
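Agonist activity read as cAMP rise via d2/cryptate HTRF competition, 1 h room-temperature detection, in HEK293 cells expressing TSHR. Fifteen-point titrations, each run in triplicate, with a 30 min room-temperature incubation beforehand.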

Experiment [8] in a line: qHTS assay to identify small molecule agonists of the hypoxia (HIF-1) signaling pathway - cell viability counter screen (AID 1224844; calls by dose curve; note: nearly all actives have a fitted effect of over 50% in size; note: potency is the fitted concentration of half-maximal effect). Summed up: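 Viability counter screen: HRE-bla ME-180 cells plated 5 hrs before compound addition, treated 17 hrs at 37C and 5% CO2, then CellTiter-Glo added after the FRET reporter read; luminescence after 30 min.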
Experiment [9] can be described thus: qHTS assay to identify small molecule antagonists of the estrogen related receptor (ERR) signaling pathway from Tox21 library - cell viability counter screen (AID 1224834). Note: nearly all actives have a fitted effect of over 30% in size. Note: potency is the fitted concentration of half-maximal effect. Summed up:
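Compounds in DMSO were pinned onto ERR cells that had been incubated for 6 h, and the plates were held at 37 C for 17.5 h. CellTiter-Fluor reagent was then added and fluorescence was measured after 30 min.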

A short description of experiment [10]: qHTS assay to identify small molecule agonists of H2AX (AID 1224845; active = well fitted activation curve with a large enough effect in the signal ratio in the repeat runs, not every such curve was filed as active; the % refers to the signal ratio; note: potency is the fitted concentration of half-maximal effect). Summed up:
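Phospho-H2AX Ser139 measured by HTRF (ex 320 nm; em 665 and 620 nm) after 24 hr antibody incubation. Compounds, 15 concentrations, 0.76% DMSO, were applied to CHO-K1 cells for 3hr at 37C before lysis.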

In experiment [11] the target is Nuclear receptor subfamily 1 group I member 3 (Homo sapiens) (UniProt Q14994). Description: qHTS assay to identify small molecule agonists of the constitutive androstane receptor (CAR) signaling pathway (AID 1224839).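 For activation: HepG2 cells stably carrying human CAR and a CYP2B6 luciferase reporter; series mostly up to about 92 µM.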 Note: nearly all actives have a fitted effect of over 15% in size. Note: potency is the fitted concentration of half-maximal effect. Summed up:
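Compounds tested at 15 concentrations on HepG2 cells stably harbouring hCAR and CYP2B6-2.2kb reporter constructs, co-treated with PK11195 (0.75 uM final), 24 h at 37 C; luminescent reporter signal quantified.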

Experiment [12] can be described thus: qHTS assay to identify small molecule antagonists of the estrogen related receptor signaling pathway with the pleiotropic PPARgamma coactivator (PGC) from Tox21 10K library (AID 1224841; call rule not given here; note: actives are mostly falling curves and most rising ones were filed inactive; nearly all actives have a fitted effect of over 50% in size; note: potency is the fitted concentration of half-maximal effect). Summed up:
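Cells stably carrying the PGC/ERR reporter, seeded at 2,000 per well, received pin-transferred compounds 6 h post-plating. Exposure lasted 18 h at 37 C. Signal: One-Glo luminescence.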

Experiment [13] has as its target Nuclear receptor subfamily 1 group I member 3 (Homo sapiens) (UniProt Q14994). Nature of the experiment: qHTS assay to identify small molecule antagonists of the constitutive androstane receptor (CAR) signaling pathway (AID 1224838).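 Note: HepG2 cells stably expressing hCAR with CYP2B6 luciferase reporter stimulated by CITCO; nearly all actives have a fitted effect of over 40% in size.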 Note: potency is the fitted concentration of half-maximal effect. Summed up: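 Luminescence from a CYP2B6-2.2kb promoter reporter in hCAR-expressing HepG2 cells reflects CAR signaling. Cells received compounds at 15 concentrations and 50 nM CITCO (final), then incubated 24 h at 37 C/5% CO2.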

Experiment [14] can be described thus: qHTS assay to identify small molecule antagonists of the retinoic acid receptor (RAR) signaling pathway (AID 1159552; note: nearly all actives have a fitted effect of over 50% in size; note: potency is the fitted concentration of half-maximal effect). Summed up:
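Test chemicals and DMSO controls were pin-transferred onto C3RL4 cells a day after seeding; retinol (1 uM final) followed at once. Luminescent reporter output was quantified after 6 hr of co-incubation and 30 min with detection reagent.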

A short description of experiment [15]: qHTS assay to identify small molecule agonists of the retinoic acid receptor (RAR) signaling pathway (AID 1159553). Note: potency is the fitted concentration of half-maximal effect. Summed up: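 Quantitative high-throughput format: the Tox21 10K library was tested on C3RL4 RARE-luciferase cells for 6 hr at 37 C and 5% CO2, with luminescence measured after a 30 min room-temperature reagent step.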
The nature of experiment [16]: qHTS assay to identify small molecule antagonists of the estrogen related receptor (ERR) signaling pathway - cell viability counter screen (AID 1224818).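 Note: series mostly up to about 46 µM; viability measured after 17.5 h of compound exposure.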 Summed up:
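Quantitative high-throughput viability counter screen in ERR cells. Compounds (DMSO) incubated 17.5 h at 37 C; read-out was CellTiter-Fluor fluorescence.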

Experiment [17] can be described thus: qHTS assay to identify small molecule agonists of the estrogen related receptor (ERR) signaling pathway (AID 1224820). Summed up:
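After 6 h plating (2,000 cells/well) and 18 h compound treatment at 37 C, ERR cells were lysed with One-Glo and luminescence read after 30 min at room temperature.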

Experiment [18] is described as follows: qHTS assay to identify small molecule agonists of the estrogen related receptor signaling pathway with the pleiotropic PPARgamma coactivator (PGC) (AID 1224823). Summed up: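 Luminescence from One-Glo reagent (30 min, room temperature) was read after 18 h compound treatment at 37 C of PGC/ERR cells plated 6 h beforehand; compounds delivered in DMSO by pin tool.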

Values joined by “and” are separate entries in the source; they are usually repeats but may differ in a detail not shown here. Identical values can stand only once. Records with an inconclusive call do not appear. Where a structure was tested more than once in an assay, its records may differ in their call. Active and inactive are the calls of the source. Unless noted, calls come from the whole dose curve; as a rule, active = well fitted curve in the direction sought with a large enough effect in the repeat runs; inconclusive = weak or mixed curves; inactive = no such curve, though single readings can be large; an effect the other way counts as inactive or inconclusive.
% is set by controls: 0 for no effect and ±100 for the full control effect.

Chain of Nuclear receptor subfamily 1 group I member 3 (Homo sapiens) (Q14994 whole entry, looked up): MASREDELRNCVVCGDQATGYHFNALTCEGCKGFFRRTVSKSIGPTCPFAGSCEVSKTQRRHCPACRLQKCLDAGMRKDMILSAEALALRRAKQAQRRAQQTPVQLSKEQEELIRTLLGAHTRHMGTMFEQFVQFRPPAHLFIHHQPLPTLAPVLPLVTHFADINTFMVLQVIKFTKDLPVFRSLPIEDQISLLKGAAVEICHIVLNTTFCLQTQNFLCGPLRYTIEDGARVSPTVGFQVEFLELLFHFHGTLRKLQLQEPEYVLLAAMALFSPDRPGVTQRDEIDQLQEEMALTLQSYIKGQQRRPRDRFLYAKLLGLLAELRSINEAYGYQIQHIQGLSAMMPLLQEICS
Chain of Thyrotropin receptor (Homo sapiens) (P16473 whole entry, looked up): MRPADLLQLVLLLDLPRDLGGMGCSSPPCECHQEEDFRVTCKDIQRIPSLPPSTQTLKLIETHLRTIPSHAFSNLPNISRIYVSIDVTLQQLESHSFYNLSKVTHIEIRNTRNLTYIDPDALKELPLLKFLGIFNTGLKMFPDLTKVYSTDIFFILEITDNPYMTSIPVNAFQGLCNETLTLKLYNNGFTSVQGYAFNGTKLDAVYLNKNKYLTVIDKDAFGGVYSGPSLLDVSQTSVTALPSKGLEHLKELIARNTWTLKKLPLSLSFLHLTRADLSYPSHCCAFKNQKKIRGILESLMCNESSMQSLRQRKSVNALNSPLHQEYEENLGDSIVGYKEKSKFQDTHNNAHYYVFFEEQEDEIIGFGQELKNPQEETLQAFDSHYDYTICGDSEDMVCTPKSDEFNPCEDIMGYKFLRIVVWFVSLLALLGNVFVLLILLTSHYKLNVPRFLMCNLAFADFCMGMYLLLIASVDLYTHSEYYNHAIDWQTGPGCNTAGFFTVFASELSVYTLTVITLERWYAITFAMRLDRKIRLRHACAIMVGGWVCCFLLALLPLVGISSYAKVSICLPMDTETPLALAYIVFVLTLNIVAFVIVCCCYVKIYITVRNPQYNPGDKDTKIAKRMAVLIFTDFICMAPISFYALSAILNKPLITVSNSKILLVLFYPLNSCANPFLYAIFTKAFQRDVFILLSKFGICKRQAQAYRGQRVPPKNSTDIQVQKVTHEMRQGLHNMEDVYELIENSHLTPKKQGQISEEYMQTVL

Take `CC(C)C(=O)Cl`: the Potency entry in [1], in experiment [2], in experiment [3], in experiment [4], in [5] and in experiment [6] was “inactive” in each case. The Potency entry in experiment [7] and in experiment [8] was “inactive” throughout.
Turning to `CCCCCCCCCCCCCC[P+](CCCCCC)(CCCCCC)CCCCCC` (tested in a mixture with another compound), the Potency in [1] was 27.3 µM (active); in experiment [9] it was 24.3 µM (active); in experiment [3] it was 17.2 µM (active); in experiment [4], 17.2 µM (active); in experiment [5], 24.3 µM (active); in experiment [10], 17.9 µM (active).
Take `Oc1cc(Cl)c(Cl)c(Cl)c1`: the Potency result in [1], in experiment [2], in [11], in experiment [6], in experiment [7] and in experiment [8] was “inactive” in each case. Also, the Potency result in experiment [10] is “inactive”. The Potency in [12] is 36.6 µM (active).
In the case of `O=[N+]([O-])O.O=[N+]([O-])O.[Cd]`, the Potency result in [1] is “inactive”. Further, the values for the Potency in [3], in experiment [4] and in experiment [5] were 7.7 µM (active), 6.11 µM (active) and 3.06 µM (active), respectively.
For the compound `CCCCOCN(C(=O)CCl)c1c(CC)cccc1CC`, the Potency result in experiment [1], in experiment [2], in experiment [3], in [4], in experiment [13] and in [5] was “inactive” each time. The Potency entry in experiment [6] and in experiment [7] was “inactive” in each case. Also, the figures for the Potency in experiment [11] and in experiment [12] were 27.3 µM (active) and 12.2 µM (active), respectively.
Consider `C=CCC1=C(C)C(OC(=O)C2C(C=C(C)C)C2(C)C)CC1=O` (stereo unspecified), for which the results for the Potency in experiment [14] and in [11] were 61.1 µM (active) and 16.3 µM (active), respectively. The Potency result in experiment [15], in experiment [2], in experiment [4], in experiment [13] and in experiment [6] was “inactive” throughout. Further, the compound was called inactive in experiment [16], in experiment [17] and in experiment [18].
Regarding `C[C@]12CC[C@H](O)C[C@H]1CC[C@@H]1[C@@H]2C[C@@H](O)[C@]2(C)[C@@H](C3=CC(=O)OC3)CC[C@]12O`, the Potency result in [1], in [2], in [11], in [6], in experiment [7] and in experiment [10] was “inactive” in each case. The figures for the Potency in experiment [9], in [13] and in [8] were 0.77 µM (active), 1.22 µM (active) and 11 µM (active), respectively.
Regarding `CC(=O)c1cc(C(C)(C)C)cc2c1CCC2(C)C`, the Potency entry in experiment [1], in experiment [2], in experiment [3], in experiment [4], in [13] and in experiment [5] was “inactive” each time. The Potency result in [12], in [6] and in experiment [8] was “inactive” each time.
`Cc1cc(C)c(C2=C(OC(=O)CC(C)(C)C)C3(CCCC3)OC2=O)c(C)c1`: the Potency result in [1], in experiment [9], in experiment [3], in experiment [13], in experiment [11] and in experiment [5] was “inactive” throughout. Moreover, the Potency entry in [12], in experiment [6] and in experiment [8] was “inactive” in each case.
As to `ClCc1ccc(Cl)cc1Cl`, the Potency entry in [1], in experiment [2], in [3], in experiment [4], in experiment [13] and in experiment [11] was “inactive” in each case. Also, the Potency entry in experiment [5], in experiment [7], in experiment [8] and in experiment [10] was “inactive” throughout.
Regarding `ClC1=C(Cl)[C@]2(Cl)[C@H]3[C@H]([C@H]4C=C[C@H]3C4)[C@@]1(Cl)C2(Cl)Cl`, the Potency entry in experiment [1], in [2], in experiment [3], in [4], in experiment [13] and in experiment [5] was “inactive” each time. Further, the Potency result in [8] and in [10] was “inactive” in each case. Also, the Potency in experiment [11] is 13.7 µM (active); in experiment [7] it was 9.69 µM (active).
Regarding `CCCCCCCCCCCCCCCC[n+]1ccccc1`, the Potency in experiment [1] is 63.9 µM (active) and 54.5 µM (active) and 53.7 µM (active); in experiment [3], 25.5 µM (active) and 15.4 µM (active) and 13.5 µM (active); in experiment [4], 32 µM (active) and 15.4 µM (active) and 19.1 µM (active); in experiment [5] it was 53.7 µM (active) [middle of 4 runs]; in experiment [8], 57.5 µM (active) and inactive. Also, the Potency result in [2] and in experiment [10] was “inactive” throughout.
Take `COC(=O)N(C(=O)N1COC2(C(=O)OC)Cc3cc(Cl)ccc3C2=N1)c1ccc(OC(F)(F)F)cc1` (stereo unspecified): the Potency result in experiment [1], in experiment [2], in [3], in experiment [5], in [6] and in experiment [7] was “inactive” in each case. In experiment [10], the Potency result is “inactive”. The Potency in experiment [12] was 23.7 µM (active).
On to `c1ccc(Nc2ccc3ccccc3c2)cc1`, for which the Potency entry in experiment [14], in [9], in experiment [3], in experiment [4], in experiment [5] and in [12] was “inactive” throughout. The Potency is 3.05 µM (active) and 8.63 µM (active) in experiment [15]; 22.3 µM (active) and 31.7 µM (active) in experiment [2]; 30.5 µM (active) and 48.6 µM (active) in [11]; 27.1 µM (active) and 30.6 µM (active) in experiment [6]; 48.3 µM (active) in experiment [7].
As to `Clc1ccc(C(c2ccccc2Cl)C(Cl)(Cl)Cl)cc1` (stereo unspecified), the Potency result in experiment [1], in [2], in experiment [3], in experiment [4], in experiment [5] and in [6] was “inactive” in each case. In addition, the Potency in experiment [11] is 6.9 µM (active) and 1.6 µM (active).
Take `CN(C)S(=O)(=O)N(SC(F)(Cl)Cl)c1ccccc1`: the Potency in experiment [1] is 48.6 µM (active); in experiment [2], 35.6 µM (active); in experiment [3], 30.6 µM (active); in experiment [4] it was 27.3 µM (active); in experiment [13], 21.7 µM (active); in [5], 24.3 µM (active). Further, the Potency in experiment [8] was 19.5 µM (active). The Potency result in experiment [11] was “inactive”.
Consider `CN(C)C(=S)[S-].CN(C)C(=S)[S-].[Cu+2]`, for which the Potency was 16.7 µM (active) in experiment [1]; 1.18 µM (active) in experiment [9]; 3.73 µM (active) in experiment [3]; 1.49 µM (active) in experiment [4]; 0.938 µM (active) in experiment [5]; 2.67 µM (active) in experiment [8]. In addition, the Potency in experiment [10] was 2.45 µM (active).

(Values after PubChem BioAssay (Tox21).)
